Experimental data: ChEMBL document CHEMBL4513216, “Probing the Open Global Health Chemical Diversity Library for Multistage-Active Starting Points for Next-Generation Antimalarials” (ACS Infect Dis, 2020)
Hit rate of the full screen: of about 69,000 compounds, about 8,600 (12%) showed an effect of 50% or more. The full list was thinned out, with strong results kept by preference.

tested on: Plasmodium berghei; assay: Screen against P. berghei liver stage (PbLuc), transformed with Luciferase, at 10uM; assay type: functional, HepG2; settings: tested at 10 uM

Structure (SMILES) | INHIBITION [%]
COc1ccc(C2=CCN(C(=O)CN(C)Cc3ccco3)CC2)cc1 | 46.2
CN1CCCCC1Cc1nc2c(cc1C(N)=O)CCC2 (stereo not given) | -107
O=C(CC1CCCCC1)N1CCN(C(=O)NCc2ccccn2)CC1 | 12.7
CC(C)CS(=O)(=O)N1C[C@@H]2C[C@H](C(=O)Nc3cccnc3)[C@H](C1)O2 | -10.3
CN1CC(c2ccccc2)CC12CCN(C(=O)c1cncc(Cl)c1)CC2 (stereo not given) | 8.47
CSc1cc2c(cc1NC(=O)NCCn1ccnc1)OCCO2 | 64.6
COc1ccc(CC(=O)N2CCC[C@@H](N)[C@@H]2c2ccccc2F)cc1 | 44.8
Cc1ccccc1CN1C[C@@H]2COC[C@]2(CNC(=O)C2CCC2)C1 | 43
CCc1nnc(C2Cc3ccccc3CN2Cc2ncc(Cl)n2C)o1 (stereo not given) | 1.84
CN(C)CC(=O)N1Cc2cc(N(C)C)ccc2C1c1cnco1 (stereo not given) | 33.4
COc1c(C2CCCN2Cc2nc(C)c(C)o2)c(C)nn1C (stereo not given) | 11.2
CCOCCC1(CNC(=O)c2ccc(C)nc2)CCCC1 | -30.6
Cc1nc(C(=O)N2CCCC2c2cncc(CN3CCCC3)n2)co1 (stereo not given) | -33.6
O=c1[nH]c(CCN2CCCCC2Cn2cccn2)nc2ccccc12 (stereo not given) | 36.1
Cc1ccnc(NC(=O)C2CCCO2)c1 (stereo not given) | 62.3
Cc1nc(CN2CCOC3(CCCC3)C2)no1 | 42.5
CC(C)c1nc(CN2CCCC2c2cnn(C)c2)cs1 (stereo not given) | 19.4
CCN1CCCC(C)(C(=O)NCc2nncn2CCc2ccccc2)C1 (stereo not given) | 57
CNC(=O)N1CCC2(CC1)CN(C(C)C)Cc1cc(F)ccc12 | 42.3
Cc1ccccc1OC1CCN(CC(=O)Nc2cnn(C)c2C)CC1 | 33.2
CC(C)C(C(=O)N1CCN(Cc2ccccn2)CC1)n1cncn1 (stereo not given) | -24.5
Cn1cnc2c1C(COCc1ccccc1)N(Cc1ccccn1)CC2 (stereo not given) | 18.5
N#Cc1cccc(CN2CC[C@@H]3[C@@H]2CC(=O)N3Cc2ccncc2)c1 | 29.9

Structure (SMILES) | INHIBITION [%]
CCc1ccccc1CN1CC[C@@]2(O)CCN(S(=O)(=O)N(C)C)C[C@H]2C1 | 44.6
Cc1noc(C)c1-c1cccc(CC2CCN(C(=O)CN)C2)n1 (stereo not given) | 36.7
COc1cc(C2(C(=O)NC3CCN(C4CC4)CC3)CC2)ccc1C | 51.5
Cc1ccc(-n2cc(CN3CCOCC3)c(-c3cccc(C)c3)n2)cc1 | 56.1
CCN(C)c1ncnc2c1CCN(C(=O)c1ccoc1C)CC2 | -125
CCOc1cccc(C(=O)N2C[C@@H]3CC[C@H]2CN(C(=O)C2CCC2)C3)c1 | 27.6
O=C(Nc1ccncc1)NC1CCN(c2ccccc2Cl)C1=O (stereo not given) | 50.8
C=Cc1cccc(CN2C[C@@H]3CC[C@H]2CN(Cc2c(C)noc2C)C3)c1 | -19.2
Cc1cc(C)c2cc(CNCc3cccnc3)c3nn(C)c(=O)n3c2c1 | 50.1
COc1ccc(C(C)NCCC(N)=O)cc1F (stereo not given) | 49.4
COCCN(Cc1ccco1)c1ncc(C#N)cc1Cl | 28
CSCC(C)(O)CNC(=O)c1cc(Cl)ccc1Cl (stereo not given) | -21.3
CCCN1CCN(C(=O)c2cccnc2)CC1 | 64.7
CCCS(=O)(=O)N1CCc2c(COCC)cncc2C1 | 33
O=C(Cn1c(-c2ccco2)cc2cccnc21)N1CCCC1 | -16.8
Cc1cccc(-n2ncc(C(=O)NCC3CCS(=O)(=O)C3)c2C)c1 (stereo not given) | -33.9
CC1(C(=O)N2CCOCC2)CNCCO1 (stereo not given) | 6.9
Cn1nccc1-c1nnn2c1COCC(CNCC1CC1)C2 (stereo not given) | 45.7
COc1ccccc1CC(=O)NCc1ccnc(NC2CC2)c1 | 75.7
CC(=O)N1CCCC2(CN(Cc3ccc(F)cc3)CCO2)C1 (stereo not given) | -0.813
Cc1nccc(C2CCCN(S(=O)(=O)N3CCOCC3)C2)n1 (stereo not given) | 24.075
COCC(=O)N(C)Cc1cccc(Cl)c1 | 15
Cn1ncc2c1CCCC2NCc1cc(Br)cs1 (stereo not given) | 31.1

Structure (SMILES) | INHIBITION [%]
Cc1[nH]/c(=N\C(=O)c2csc(NC3CC3)n2)sc1C | 77.9
CCc1cc(CN(C)C(=O)CN2CC3(CCNCC3)OC2=O)on1 | 44.2
O=C([C@H]1CCCO1)N1CCCC2(COCCN(c3ccccc3)C2)C1 (stereo not given in full) | 66.3
Cc1ccc(CN2CCCC3(CCN(Cc4ccc(C)o4)C3)C2)o1 (stereo not given) | 74.7
Cc1ccc(C)c(C(C)NC(=O)N2CCC(n3cncn3)CC2)c1 (stereo not given) | -3.2
O=C(N1CCOCC1)N1CCN(CC(O)c2ccc(F)cc2)CC1 (stereo not given) | -11.4
c1cncc(OCc2nnn3c2CN(Cc2ccsc2)CCC3)c1 | 16.6
Cn1cnc2c1CCN(Cc1csc(-c3ccccc3)n1)C2 | 23.6
CCCc1n[nH]c(=O)n1[C@@H](CC)c1ccccc1 | 3.38
CCOc1nn(CC)cc1-c1nnc(SCc2cccnc2)n1CC | 9
CCc1nc(NS(=O)(=O)c2ccc(F)cc2Cl)no1 | 56.1
CC(C)CS(=O)(=O)NC(=O)c1ccc2c(c1)ncn2C | -57.9
CCOc1ncccc1NC(=O)Nc1c(C)nn(C(C)C)c1C | 56.8
O=S(=O)(C1CC1)N1CCC2(COCc3cnc(N4CCOCC4)nc32)C1 (stereo not given) | -8.69
COc1ccc(-c2nc(CN3CCN(CCO)CC3)co2)cc1 | 59.7
CCn1nc(C)c(CNC(=O)c2nnc3ccc(Cl)cc3n2)c1C | 73.1
Cc1cc(F)ccc1N1CCCC(NC2CCOCC2)C1=O (stereo not given) | 21.3
OCCOc1ccccc1CN1CCCC(O)(CO)C1 (stereo not given) | 66.5
COCC1c2nnn(C)c2CCN1C(=O)Cc1ccccn1 (stereo not given) | -21.3
O=C(Cc1ccccn1)N1C[C@@H](Oc2cccnc2)[C@H]2OCCC[C@H]21 | 5.04
CN(Cc1cccnc1)C1CC2(CCN(C(=O)c3cscn3)CC2)C1 | -18.5
c1ccc(-n2cc(CN3CCCC3Cn3cccn3)nn2)cc1 (stereo not given) | -18
Cc1nc(C)n(CC2CCCN(CC3CCCCC3)C2)n1 (stereo not given) | 15.6

Structure (SMILES) | INHIBITION [%]
Cc1csc(C2CCCN(C(=O)Cn3ccccc3=O)C2)n1 (stereo not given) | -17.6
O=C(O)[C@@H]1CN(C(=O)CSCCN2CCCC2)C[C@H]1c1ccccc1 | 39.3
CNC1CCC2(CC1)CNC(=O)c1cc(C)ccc1O2 (stereo not given) | -16.5
Cc1cccc(CN2C(=O)CO[C@@H]3CN(C4CCOCC4)C[C@H]32)c1 | -18.2
COc1ccccc1C1CCCN1CC(=O)N1CCC(C(N)=O)CC1 (stereo not given) | 34
CCNc1cc2c(nn1)CCN(C(=O)c1cccc3c1OCCO3)C2 | 3.81
CCc1noc(CN(CC(=O)N2CCCCC2)c2cccc(C)c2)n1 | 18
COc1c(C2CCCN2C(=O)c2cnc(C)cn2)c(C)nn1C (stereo not given) | -14.7
CCc1nnc(CN2CCOC(Cn3cccn3)C2)o1 (stereo not given) | -5.25
CC(c1ccncc1)N(C)C(=O)NCCOc1ccc(C#N)cc1 (stereo not given) | 34.7
Cn1cc(CN2C[C@H](N3CCOCC3)[C@@H]3OCCC[C@@H]32)cn1 | 54.1
Cc1ncccc1CNCC1CCN(CCO)CC1 | -64.9
CN(C)C(=O)c1c[nH]nc1C1CCN(S(=O)(=O)c2ccccc2)CC1 | -36.4
CCOc1ccc(CN2CCC(c3nc(C)cc(C)n3)C2)cc1CO (stereo not given) | 44.05
Cc1nc(CN2CCCC(NCc3ccsc3)C2)no1 (stereo not given) | 20.1
CC(CNC(=O)c1ccncc1F)Oc1ccc(F)cc1 (stereo not given) | 28.2
Cc1c[nH]nc1C1CCN(C(=O)Cn2cccn2)C1 (stereo not given) | -9.32
CCOCC(=O)N(C)Cc1nc(C(F)(F)F)cs1 | 9.52
Cc1nc(C)n(CC2CCCN(c3ncnc4[nH]ccc34)C2)n1 (stereo not given) | 5.13
Cn1ccnc1C(=O)N[C@@H]1CN(Cc2cccs2)[C@@H]2CCCO[C@@H]21 | 22.2
Cc1cc(C)n(CCNCc2cc(-c3ccccc3)c[nH]c2=O)n1 | 7.43
Cc1nnc(C(C)NCC2(c3ccc(F)cc3)CCCCC2)o1 (stereo not given) | -14.6
CCCNC(=O)c1cc(Br)c2c(c1)OCCO2 | 31.2

Structure (SMILES) | INHIBITION [%]
Cc1nn(C)c(C)c1C(=O)N1CCN(C(=O)CC2CCCCC2)CC1 | 39.4
CC1=Nc2c(c(O)nn2C(C)C)C(c2cnn(C)c2)S1 (stereo not given) | 21.7
O=C(c1cccnc1N1CCCCC1)N1CCCC(n2ccnc2)C1 (stereo not given) | 22.55
CCn1ccnc1CN1CCC(CCC(=O)Nc2ccccc2Cl)CC1 | 71.8
Cc1cccc(CNCC2COC3(CCCC3)O2)c1C (stereo not given) | 50
Cc1nc(NCc2ccccn2)c2c(n1)c(C)nn2C | 57.4
CCOc1ccnc(N2CCN(C(=O)c3cccc(C#N)c3)CC2)n1 | -13.7
O=S(=O)(c1ccccc1)N1CCC[C@]2(C[C@H](OCC3CC3)CO2)C1 | 19.4
COCC1(CNC(=O)Nc2cc(F)ccc2OC)CCCC1 | 51.4
CCc1ncc(C(=O)NCCN(C)S(C)(=O)=O)cn1 | 43.2
CCOC(=O)CCCc1ccc2c(c1)CC(=O)N2 | 3.4
CS(=O)(=O)N[C@@H]1CN(C(=O)c2cccnc2)[C@@H]2CCCO[C@@H]21 | 56.7
COc1ccc(Oc2nccnc2C2CCN(C(C)=O)CC2)cc1 | 58.1
CC1N(CC2CC2)C(=O)COC12CCN(Cc1nccs1)CC2 (stereo not given) | 31.8
c1cc(CN2CCCC3(CCN(CC4CCCO4)CC3)C2)n[nH]1 (stereo not given) | 47.5
COCC(=O)N1CCCN(Cc2cc(O)c3ccccc3n2)CC1 | 32.1
CCCc1cc(NC2CCc3nc(CC)nn3C2)n2ncnc2n1 (stereo not given) | 16.6
COCC1COCCC12CCN(C(=O)COc1ccccc1C)CC2 (stereo not given) | 0.542
COc1ccc(C(=O)N2CCCC3(CCCC(=O)N3C)C2)cc1 (stereo not given) | 24.8
Cc1cccc(C)c1OCC(O)CNCc1c(C)nn(C)c1N(C)C (stereo not given) | 19.4
Nc1nc(N2CCCC(COc3ccc(F)cc3)C2)c2nc[nH]c2n1 (stereo not given) | 33.7
CC1c2ncc(CNC(=O)C3CC3)n2CCN1Cc1ccsc1 (stereo not given) | -10.3
Cc1noc(C)c1CN1CC2(CCCCN2c2cncnc2)CC1=O (stereo not given) | 65.9
